# Measured values reported in PubChem BioAssay AID686978 (National Center for Advancing Translational Sciences (NCATS), 2013).
# Several values for one entry are separate records, joined by “and”; a condition that tells them apart may be missing. Equal entries are not always repeated. Among all 420,000 compounds or so, about 64,000 (15%) were called active. Not shown: some 27% with an inconclusive outcome. Calls follow the shape of the dose curve; as a rule, active = well fitted inhibition curve with a large enough effect; inconclusive = small, poorly fitted or top-dose-only effect; inactive = flat fitted curve, though single readings scatter. The list is a sample of the results.
# Assay: qHTS for Inhibitors of human tyrosyl-DNA phosphodiesterase 1 (TDP1): qHTS in cells in absence of CPT; also: nearly all actives have a fitted effect of over 55% in size
# Conditions: DT40 Tdp1-/- hTDP1 cells, no CPT, ATP luminescence, 48 h; activity change, negative = growth inhibition: at 46.2 µM (top of the series)
# In short: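 Growth kinetics read by CellTiter-Glo luminescence after ≥48 hr at 37 °C. Cells: DT40 Tdp1-/- stably carrying human TDP1, 400 per well, compound exposure in the absence of CPT (DMSO vehicle).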
# % is scaled to controls: 0 for no effect and ±100 for the full control effect; potency is read from the fitted curve at half-maximal effect.
Compound,"activity change, negative = growth inhibition",Potency
O=C(Cc1cc(=O)[nH][nH]1)N/N=C/c1ccccc1[N+](=O)[O-],-17.3% (inactive),–
O=C(NC(=O)N1CCOCC1)c1ccccc1,0.215% (inactive),–
COc1ccc(CNC(=O)COc2ccccc2C(=O)c2cnn(-c3ccccc3)c2)cc1OC,–,14.6 µM (active)
O=C(Nc1ccccc1)Nc1nnc(COc2ccccc2F)s1,–,10.3 µM (active)
Cc1ccc(S(=O)(=O)N(Cc2cccc([N+](=O)[O-])c2)C(=O)N2CCN(C)CC2)cc1,-4.4% (inactive),–
CC(=O)Oc1cc2c(C(=O)NCCN3CCOCC3)c(C)oc2c2ccccc12,–,16.4 µM (active)
C[C@H](NC(=O)CC[C@H]1O[C@@H](n2ccc(=O)[nH]c2=O)[C@H](O)[C@@H]1O)c1cccc2ccccc12,0.78% (inactive),–
Cc1sc2nc(-c3ccccc3F)oc(=O)c2c1C,1.12% (inactive),–
Cc1ccccc1OS(=O)(=O)c1cccc([N+](=O)[O-])c1,-27.5% (inactive),–
CC1CC(C)(C)n2c(O)c(N=NC(N)=S)c3cccc1c32 (centres undefined),-23.2% (inactive),–
COc1cc(/C=N/Nc2nc3ccccc3s2)ccc1O,–,1.3 µM (active)
CCC1(C)Cc2c(sc3[nH]c(=S)n(Cc4ccccc4)c(=O)c23)CO1 (centres undefined),–,18.4 µM (active)
COc1ccccc1CNC(=O)CCCCn1c(=O)c2ccccc2n(CC(=O)Nc2cc(Cl)ccc2C)c1=O,–,10.3 µM (active)
Cc1nc2ccccc2nc1N/N=C/c1ccc(O)cc1O,–,4.11 µM (active)
O=C(CN1CCC(NC(=O)C2CC2)CC1)Nc1ccccc1[N+](=O)[O-],-8.6% (inactive),–
COC(=O)c1ccc(CSc2nncn2C)cc1,-11.6% (inactive),–
CCOC(=O)N(Cc1ccccc1)C1CC1,3.18% (inactive),–
O=C(NCCCO)C(=O)Nc1c2c(nn1-c1ccc(F)cc1)CSC2,-5.47% (inactive),–
O=C1NC(O)CCN1C1CC(O)C(CO)O1 (centres undefined),-5.27% (inactive),–
Cc1ccc(NNC(=O)C2CCC2)cc1C,-28.8% (inactive),–
CCN(CC)S(=O)(=O)c1ccc(Cl)c(C(=O)NC(C)C(c2cccs2)N2CCCC2)c1 (centres undefined),–,14.6 µM (active)
Cc1ccc(C)c(S(=O)(=O)Nc2cccc(-n3cnnn3)c2)c1,3.02% (inactive),–
COc1ccc(CCNC(=O)COC(=O)C2CCCCC2)cc1,0.441% (inactive),–

Compound,"activity change, negative = growth inhibition",Potency
COc1cccc(NC(=O)CN(C)S(=O)(=O)c2ccc(C)cc2)c1,-27.5% (inactive),–
Cc1ccc(-n2c(SCC(=O)N3CCC(C(=O)O)CC3)nc3ccccc3c2=O)cc1C,-17.9% (inactive),–
CC1CCCCN1C(=O)CCS(=O)(=O)Cc1ccccc1 (centres undefined),-3.87% (inactive),–
CCO/N=C(/C)c1c(O)cc(-c2ccccc2)n(-c2ccccc2)c1=O,-24.7% (inactive),–
OC(COc1ccc(CN2CCSCC2)cc1)CN1CCCCC1 (centres undefined),-22.4% (inactive),–
COc1ccc(COC(=O)NC(C(=O)O)c2ccccc2)cc1 (centres undefined),-15.9% (inactive),–
O=C(COC(=O)Cc1ccccc1F)NNC(=O)c1ccc(Cl)cc1,-7.42% (inactive),–
O=C1COc2ccc(S(=O)(=O)Nc3ccc(OC(F)(F)F)cc3)cc2N1,-26% (inactive),–
COCC1CCCN(Cc2ccc3c(c2)CN(C(=O)c2ccnn2C)CCO3)C1 (centres undefined),-5.47% (inactive),–
N#Cc1ccccc1S(=O)(=O)N1CCN(Cc2c(O)ccc3ccccc23)CC1,0.994% (inactive),–
N#CCc1c(C#N)c(N)nc(N2CCCC2)c1C#N,-12.4% (inactive),–
O=C(NNC(=S)NCCCN1CCOCC1)c1ccncc1,3.65% (inactive),–
CC(=O)NCCc1ccc(S(=O)(=O)N(C)C2CCS(=O)(=O)C2)cc1 (centres undefined),0.768% (inactive),–
CCCS(=O)(=O)N1CCC(n2c(C(F)(F)F)nc3cccnc32)CC1,–,5.17 µM (active)
Cc1ccc(C2SCC(=O)N2c2ccccc2)cc1 (centres undefined),8.15% (inactive),–
C[C@H](NS(=O)(=O)c1ccc(Cl)cc1)C(=O)OCC(=O)N1CCOCC1,23.5% (inactive),–
CC(NC(=O)C(=O)Nc1nccs1)c1ccccc1 (centres undefined),-1.11% (inactive),–
COc1ccc(OC)c(NC(=O)c2cnn(-c3ccccc3Cl)c2NC(=O)c2ccco2)c1,-17.9% (inactive),–
COc1ccc(OC)c(NC(=O)Cn2c(=O)n(Cc3ccccc3)c(=O)c3ccccc32)c1,-29.5% (inactive),–
COc1cccc(NC(=S)N(Cc2ccc(C)cc2)Cc2ccccn2)c1,–,inactive
COC(=O)C(C)N=Cc1ccccc1 (centres undefined),-2.77% (inactive),–
Fc1cccc(CSc2nnc3ccc(-c4ccncc4)nn23)c1,-0.226% (inactive),–
CCNS(=O)(=O)c1ccc(CCC(=O)N2CCN(c3cc(Cl)ccc3C)CC2)cc1,–,11.6 µM (active)

Compound,"activity change, negative = growth inhibition",Potency
CC1CCCC(NC(=O)CN2CCN(Cc3ccc(Cl)cc3)C2=O)C1C (centres undefined),–,23.1 µM (active)
Cc1ccc(Cn2c(=O)n(Cc3nc(-c4ccccc4)no3)c(=O)c3cc4c(cc32)OCO4)cc1,10.7% (inactive),–
CC(C)c1ccc(N2CC(C(=O)Nc3nccs3)CC2=O)cc1 (centres undefined),-19% (inactive),–
COCCNC(=S)N1CCN(C)CC1,23.5% (inactive),–
Cc1ccc(C2c3[nH]c4ccccc4c3CCN2C(=O)c2cccc(C)c2)cc1 (centres undefined),–,18.4 µM (active)
CCC1CN(CCNC(=O)c2cccc(C)n2)Cc2cc(OC)ccc2O1 (centres undefined),-22.3% (inactive),–
COc1ccc(C(=O)Nc2ccc3nc(N4CCCCC4)cc(C)c3c2)cc1OC,–,14.6 µM (active) and 16.4 µM (active)
NS(=O)(=O)c1ccc2nc(NC(=O)C3=COCCO3)sc2c1,6.91% (inactive),–
Cc1ccc(-c2csc(C(C#N)=C(O)CN3CCN(C(=O)c4ccco4)CC3)n2)cc1,-14% (inactive),–
CCCCN1CCNC1=S,-4.02% (inactive),–
C=CCOc1c(CNn2cn[nH]c2=S)cccc1OC,-26.1% (inactive),–
COc1ccccc1CSc1nc2ccccc2[nH]1,-18.3% (inactive),–
O=C(Cc1nc2ccccc2[nH]c1=O)c1ccc(Cl)cc1,-23.9% (inactive),–
O=C(CCC(=O)c1ccccc1)NCc1cccc(C(F)(F)F)c1,-9.59% (inactive),–
Cc1ccc(C2CC2C(=O)NN)cc1 (centres undefined),-0.402% (inactive),–
Cc1ccc(Cn2cc(C(=O)NN)c(=O)c3ccc(F)cc32)cc1,-13.2% (inactive),–
O=C(Nc1ccc(C(=O)NCc2ccccc2Cl)cc1)C1=CSCCO1,-20.2% (inactive),–
Cc1ccc(NC(=O)C(Cc2ccccc2)NS(=O)(=O)c2ccc3c(c2)oc(=O)n3C)cc1C (centres undefined),5.28% (inactive),–
Cc1ccc(-c2cn3c(n2)sc2cc(C(=O)NCc4cccs4)ccc23)c(C)c1,–,18.4 µM (active)
O=C(Nc1nn(Cc2ccccc2F)cc1Br)c1cccs1,-22.2% (inactive),–
CC(C)CCN1CCN(Cc2cn[nH]c2C2CCCCC2)CC1CCO (centres undefined),-14.3% (inactive),–
CCc1nnc(NC(=O)c2cccs2)s1,-3.32% (inactive),–
COc1cccc(Nc2ncc3ncc(=O)n(C4CC4)c3n2)c1,–,11.6 µM (active)
